Experimental data reported in PubChem BioAssay (Tox21).
“And” between values parts separate entries of the source, which are not always exact repeats. Equal entries are not always repeated. Records with an inconclusive call do not appear. A call without a number means that no potency is given here. The source made the active and inactive calls. The call rests on the fitted dose curve; in most records, active means well fitted cell-killing curve with a large enough effect in the repeat runs; inconclusive means weak or mixed curves; inactive means no such curve, though single readings can be large or run the other way.

Assay: qHTS assay for identifying genotoxic compounds that show differential cytotoxicity against isogenic chicken DT40 cell lines with known DNA damage response pathways - Rad54/Ku70 mutant cell line (AID 743015); further: nearly all actives have a fitted effect of over 60% in size; further: potency means the concentration at half of the fitted maximal effect
Conditions: DT40 Rad54/Ku70 mutant viability, CellTiter-Glo, 40 h; series mostly up to 66.8 µM
For `Nc1ccn([C@@H]2O[C@H](CO)[C@@H](O)C2(F)F)c(=O)n1`, the Potency was 18.8 nM (active). For `Clc1cc(Cl)c(Cl)nc1Cl`, the Potency was “inactive”. For `CC1=NS(=O)(=O)c2cc(Cl)ccc2N1`, the Potency was “inactive”. With `CN(C)CCN(C)CCN(C)C` the Potency was “inactive”. In the case of `CC(C)CC(C)(N)C#N` (centres undefined), the Potency is reported as “inactive”. In the case of `CO[C@@]1(NC(=O)C(C(=O)O)c2ccc(O)cc2)C(=O)N2C(C(=O)O)=C(CSc3nnnn3C)CO[C@@H]21` (some centres undefined), the Potency is reported as “inactive”. With `COc1cc(C(=O)NCc2ccc(OCCN(C)C)cc2)cc(OC)c1OC` the Potency was “inactive”. In the case of `CN1CCC(=C2c3ccccc3CCc3cccnc32)CC1`, the Potency is reported as “inactive”. With `NO` the Potency was “inactive”. With `O=C(CO)[C@@H](O)[C@H](O)[C@H](O)CO` the Potency was “inactive”. In the case of `CC1=NN(c2cccc(S(=O)(=O)O)c2)C(=O)C1`, the Potency is reported as “inactive”. In the case of `CCCCc1nc(Cl)c(CO)n1Cc1ccc(-c2ccccc2-c2nn[nH]n2)cc1`, the Potency is reported as “inactive”. With `[O-][n+]1cccc(CO)c1` the Potency was “inactive”. In the case of `CCCCCCCCCCCCCCCCCCO`, the Potency is reported as “inactive”. With `CN1CCN(c2cc3c(nn2)Oc2ccccc2N3C)CC1` the Potency was “inactive”. In the case of `OCCc1ccccn1`, the Potency is reported as “inactive”. In the case of `Nc1ccn([C@@H]2O[C@H](CO)[C@@H](O)C2O)c(=O)n1` (some centres undefined), the Potency is reported as 376 nM (active) and 172 nM (active). For `COCCOC[C@H](CC1(C(=O)NC2CCC(C(=O)O)CC2)CCCC1)C(=O)Oc1ccc2c(c1)CCC2` (some centres undefined), the Potency was “inactive”. For `COc1cc(-c2ccc(=O)[nH]n2)ccc1OC(F)F`, the Potency was “inactive”. For `CCCCc1ccc2c(n1)[C@@H](c1ccc(OC)cc1C[C@H](C)C(=O)O)[C@H](C(=O)O)[C@H]2c1ccc2c(c1)OCO2`, the Potency was “inactive”. With `O=C(O)c1cc(C(=O)O)cc(C(=O)O)c1` the Potency was “inactive”. For `CCC(C(=O)NC(=O)NC(C)=O)c1ccccc1` (centres undefined), the Potency was “inactive”. With `CCCCS(=O)(=O)N[C@@H](Cc1ccc(OCCCCC2CCNCC2)cc1)C(=O)O` the Potency was “inactive”. With `OCCCCCO` the Potency was “inactive”. For `Nc1ccn([C@@H]2O[C@H](CO)[C@@H](O)[C@@H]2O)c(=O)n1`, the Potency was 43.3 nM (active). With `CC[N+](CC)(CC(=O)Nc1c(C)cccc1C)Cc1ccccc1` (tested in a mixture with another compound) the Potency was “inactive”.

Assay: qHTS assay to identify small molecule antagonists of the androgen receptor (AR) signaling pathway - cell viability counter screen (AID 743033; further: nearly all actives have a fitted effect of over 45% in size)
Conditions: AR-bla HEK293 viability, CellTiter-Glo luminescence, 16 h; series mostly up to 58.5 µM
For `Nc1ccn([C@@H]2O[C@H](CO)[C@@H](O)C2(F)F)c(=O)n1`, the outcome was “inactive”. In the case of `Clc1cc(Cl)c(Cl)nc1Cl`, the outcome is reported as “inactive”. In the case of `C=COC(=O)C(C)(CC)CCC(C)C` (centres undefined), the outcome is reported as “inactive”. In the case of `CN(C)CCN(C)CCN(C)C`, the outcome is reported as “inactive”. For `CC(C)CC(C)(N)C#N` (centres undefined), the outcome was “inactive”. With `C=C(C)C(=O)OCCOCCOCCOCCOC(=O)C(=C)C` the outcome was “inactive”. In the case of `CO[C@@]1(NC(=O)C(C(=O)O)c2ccc(O)cc2)C(=O)N2C(C(=O)O)=C(CSc3nnnn3C)CO[C@@H]21` (some centres undefined), the outcome is reported as “inactive”. In the case of `C[N+]1(C)CCCC(OC(=O)C(O)(c2ccccc2)c2ccccc2)C1` (centres undefined), the outcome is reported as “inactive”. For `CN1CCC(=C2c3ccccc3CCc3cccnc32)CC1`, the outcome was “inactive”. For `NO`, the outcome was “inactive”. For `O=C(CO)[C@@H](O)[C@H](O)[C@H](O)CO`, the outcome was “inactive”. For `CC1=NN(c2cccc(S(=O)(=O)O)c2)C(=O)C1`, the outcome was “inactive”. With `O=C(c1ccccc1)C1(O)CCCCC1` the outcome was “inactive”. With `[O-][n+]1cccc(CO)c1` the outcome was “inactive”. In the case of `CCCCCCCCCCCCCCCCCCO`, the outcome is reported as “inactive”. In the case of `CN1CCN(c2cc3c(nn2)Oc2ccccc2N3C)CC1`, the outcome is reported as “inactive”. For `OCCc1ccccn1`, the outcome was “inactive”. In the case of `Nc1ccn([C@@H]2O[C@H](CO)[C@@H](O)C2O)c(=O)n1` (some centres undefined), the outcome is reported as “inactive”. In the case of `COCCOC[C@H](CC1(C(=O)NC2CCC(C(=O)O)CC2)CCCC1)C(=O)Oc1ccc2c(c1)CCC2` (some centres undefined), the outcome is reported as “inactive”. With `COc1cc(-c2ccc(=O)[nH]n2)ccc1OC(F)F` the outcome was “inactive”. With `CC(=O)c1cnccn1` the outcome was “inactive”. For `CCCCc1ccc2c(n1)[C@@H](c1ccc(OC)cc1C[C@H](C)C(=O)O)[C@H](C(=O)O)[C@H]2c1ccc2c(c1)OCO2`, the outcome was “inactive”. For `CNC(=O)Nc1ccc(Cl)c(Cl)c1`, the outcome was “inactive”. In the case of `COC(=O)Nc1ccc(Cl)c(Cl)c1`, the outcome is reported as “inactive”. For `CCC(C(=O)NC(=O)NC(C)=O)c1ccccc1` (centres undefined), the outcome was “inactive”. For `CCC(C)(CN(C)C)OC(=O)c1ccccc1` (centres undefined), the outcome was “inactive”. In the case of `OCCCCCO`, the outcome is reported as “inactive”. In the case of `Nc1ccn([C@@H]2O[C@H](CO)[C@@H](O)[C@@H]2O)c(=O)n1`, the outcome is reported as “inactive”.
